Tests used:
Assay in all cases: DAPPL (digital affinity profiling via proximity ligation, sequencing); 10 mM Tris-HCl pH 7.5, 50 mM NaCl, 1 mM DTT, 4% glycerol, room temperature, 30 min; GST-TFs on glutathione beads, 16-mer random dsDNA library, 0.1% formaldehyde crosslink after washing; high values mean tight binding
[1] = biological target: T1, FLI1 (Homo sapiens, UniProt Q01543 1-452); conditions: protein: recombinant; tags: N-terminal GST; dsDNA, one strand shown
T1 sequence: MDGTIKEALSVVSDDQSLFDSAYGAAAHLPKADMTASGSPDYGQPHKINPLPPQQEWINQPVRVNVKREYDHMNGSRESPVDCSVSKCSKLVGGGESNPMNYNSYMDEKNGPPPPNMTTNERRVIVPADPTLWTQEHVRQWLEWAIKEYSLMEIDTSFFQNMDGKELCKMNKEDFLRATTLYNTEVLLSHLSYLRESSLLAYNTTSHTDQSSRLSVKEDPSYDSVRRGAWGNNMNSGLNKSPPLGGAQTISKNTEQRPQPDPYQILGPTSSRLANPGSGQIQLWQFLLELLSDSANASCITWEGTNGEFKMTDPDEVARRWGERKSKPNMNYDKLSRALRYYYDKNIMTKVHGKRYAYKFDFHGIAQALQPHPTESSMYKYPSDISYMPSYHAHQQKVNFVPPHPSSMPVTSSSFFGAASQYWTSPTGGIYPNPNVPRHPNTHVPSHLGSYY
Summary of the method: (§1)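 Binding signal is defined as a hexamer's read frequency for one factor over its frequency for the tag-only sample. To obtain reads, GST-fused human transcription factors were expressed in yeast, captured on glutathione beads, barcoded with DNA and pooled with that sample. Pools met 200 nmole of a 16-mer random double-stranded DNA library in Tris/NaCl/DTT/glycerol buffer for 30 min at room temperature before washing, 0.1% formaldehyde crosslinking, proximity ligation (BsaI/T4 ligase, 1 h, 37 °C), PCR and Illumina NextSeq500 sequencing.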

[2] = biological target: T2, ELK1 (Homo sapiens, UniProt P19419 1-428); conditions: protein: recombinant; tags: N-terminal GST; dsDNA, one strand shown
T2 sequence: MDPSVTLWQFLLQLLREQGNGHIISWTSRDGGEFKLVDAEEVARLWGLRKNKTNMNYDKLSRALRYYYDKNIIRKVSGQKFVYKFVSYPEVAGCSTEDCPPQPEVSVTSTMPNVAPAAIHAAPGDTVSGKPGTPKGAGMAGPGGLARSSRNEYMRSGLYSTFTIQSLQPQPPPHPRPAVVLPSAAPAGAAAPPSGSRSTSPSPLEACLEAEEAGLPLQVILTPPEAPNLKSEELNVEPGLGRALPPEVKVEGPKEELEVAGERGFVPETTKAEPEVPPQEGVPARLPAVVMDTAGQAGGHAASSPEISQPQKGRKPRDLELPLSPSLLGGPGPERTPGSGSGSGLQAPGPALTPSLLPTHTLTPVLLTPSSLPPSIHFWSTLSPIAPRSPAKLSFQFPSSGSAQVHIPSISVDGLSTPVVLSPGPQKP
Summary of the method: as §1

[3] = biological target: T3, GABPA (Homo sapiens, UniProt Q06546 1-454); conditions: protein: recombinant; tags: N-terminal GST; dsDNA, one strand shown
T3 sequence: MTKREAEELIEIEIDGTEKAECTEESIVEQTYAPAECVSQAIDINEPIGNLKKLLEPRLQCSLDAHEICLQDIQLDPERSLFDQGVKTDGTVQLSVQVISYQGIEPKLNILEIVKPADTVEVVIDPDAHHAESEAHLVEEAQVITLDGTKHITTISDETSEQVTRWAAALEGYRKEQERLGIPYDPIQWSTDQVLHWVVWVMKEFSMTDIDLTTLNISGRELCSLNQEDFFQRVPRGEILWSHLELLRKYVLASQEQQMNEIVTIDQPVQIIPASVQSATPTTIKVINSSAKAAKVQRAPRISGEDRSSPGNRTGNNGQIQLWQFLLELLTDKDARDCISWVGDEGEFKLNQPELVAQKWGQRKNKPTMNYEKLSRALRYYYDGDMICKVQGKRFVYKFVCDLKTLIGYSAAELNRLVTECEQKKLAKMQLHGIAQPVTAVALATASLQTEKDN
Summary of the method: as §1

[4] = biological target: T4, ERG (Homo sapiens, UniProt P11308 1-479); conditions: protein: recombinant; tags: N-terminal GST; dsDNA, one strand shown
T4 sequence: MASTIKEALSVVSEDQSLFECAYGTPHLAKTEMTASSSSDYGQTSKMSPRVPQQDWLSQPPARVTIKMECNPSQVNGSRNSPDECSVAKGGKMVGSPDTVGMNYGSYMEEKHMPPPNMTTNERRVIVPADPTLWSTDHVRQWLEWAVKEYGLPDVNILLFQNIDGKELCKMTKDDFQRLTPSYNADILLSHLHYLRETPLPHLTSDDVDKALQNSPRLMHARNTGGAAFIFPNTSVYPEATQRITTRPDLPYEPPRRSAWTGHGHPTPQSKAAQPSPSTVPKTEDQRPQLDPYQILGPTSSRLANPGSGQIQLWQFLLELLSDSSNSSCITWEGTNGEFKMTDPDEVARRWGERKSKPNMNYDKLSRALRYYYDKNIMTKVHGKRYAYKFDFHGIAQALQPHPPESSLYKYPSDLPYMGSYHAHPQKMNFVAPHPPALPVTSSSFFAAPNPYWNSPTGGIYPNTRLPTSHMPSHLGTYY
Summary of the method: as §1

[5] = biological target: ELF1 (Homo sapiens, UniProt P32519 1-619); conditions: protein: recombinant; tags: N-terminal GST; dsDNA, one strand shown
Summary of the method: as §1

[6] = biological target: T5, EHF (Homo sapiens, UniProt Q9NZC4 1-300); conditions: protein: recombinant; tags: N-terminal GST; dsDNA, one strand shown
T5 sequence: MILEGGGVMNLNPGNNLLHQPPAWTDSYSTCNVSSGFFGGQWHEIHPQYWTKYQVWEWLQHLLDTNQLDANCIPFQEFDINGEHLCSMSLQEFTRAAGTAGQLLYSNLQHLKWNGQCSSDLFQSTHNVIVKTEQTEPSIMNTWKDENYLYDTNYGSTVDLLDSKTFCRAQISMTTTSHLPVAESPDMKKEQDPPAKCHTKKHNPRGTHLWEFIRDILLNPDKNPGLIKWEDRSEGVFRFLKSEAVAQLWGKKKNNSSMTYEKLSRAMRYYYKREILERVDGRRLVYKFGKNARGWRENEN
Summary of the method: as §1

[7] = biological target: SPI1 (Homo sapiens, UniProt P17947 1-270); conditions: protein: recombinant; tags: N-terminal GST; dsDNA, one strand shown
Summary of the method: as §1

[8] = biological target: SPIB (Homo sapiens, UniProt Q01892 1-262); conditions: protein: recombinant; tags: N-terminal GST; dsDNA, one strand shown
Summary of the method: as §1

[9] = biological target: T6, ELK3 (Homo sapiens, UniProt P41970 1-407); conditions: protein: recombinant; tags: N-terminal GST; dsDNA, one strand shown
T6 sequence: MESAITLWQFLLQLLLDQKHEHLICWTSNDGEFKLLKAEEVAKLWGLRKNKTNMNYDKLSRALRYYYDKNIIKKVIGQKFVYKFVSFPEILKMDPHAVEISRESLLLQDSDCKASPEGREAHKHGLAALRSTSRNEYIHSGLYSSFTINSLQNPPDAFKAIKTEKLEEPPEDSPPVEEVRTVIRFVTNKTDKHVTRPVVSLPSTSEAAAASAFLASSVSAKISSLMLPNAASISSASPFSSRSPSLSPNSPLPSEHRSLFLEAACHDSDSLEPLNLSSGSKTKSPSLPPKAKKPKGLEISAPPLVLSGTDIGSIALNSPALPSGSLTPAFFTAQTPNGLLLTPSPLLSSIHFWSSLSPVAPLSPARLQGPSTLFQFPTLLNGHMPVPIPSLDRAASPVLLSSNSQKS
Summary of the method: as §1

[10] = biological target: T7, FEV (Homo sapiens, UniProt Q99581 1-238); conditions: protein: recombinant; tags: N-terminal GST; dsDNA, one strand shown
T7 sequence: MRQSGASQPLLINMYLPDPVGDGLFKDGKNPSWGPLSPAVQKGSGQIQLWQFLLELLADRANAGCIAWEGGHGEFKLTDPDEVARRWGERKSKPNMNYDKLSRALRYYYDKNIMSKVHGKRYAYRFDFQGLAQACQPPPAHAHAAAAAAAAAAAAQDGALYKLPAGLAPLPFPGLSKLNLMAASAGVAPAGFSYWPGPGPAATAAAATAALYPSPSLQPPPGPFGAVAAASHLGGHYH
Summary of the method: as §1

[11] = biological target: ETV5 (Homo sapiens, UniProt P41161 1-510); conditions: protein: recombinant; tags: N-terminal GST; dsDNA, one strand shown
Summary of the method: as §1

[12] = biological target: HSF1 (Homo sapiens, UniProt Q00613 1-529); conditions: protein: recombinant; tags: N-terminal GST; chain copies: 3; dsDNA, one strand shown
Summary of the method: as §1

[13] = biological target: T8, SPIC (Homo sapiens, UniProt Q8N5J4 1-248); conditions: protein: recombinant; tags: N-terminal GST; dsDNA, one strand shown
T8 sequence: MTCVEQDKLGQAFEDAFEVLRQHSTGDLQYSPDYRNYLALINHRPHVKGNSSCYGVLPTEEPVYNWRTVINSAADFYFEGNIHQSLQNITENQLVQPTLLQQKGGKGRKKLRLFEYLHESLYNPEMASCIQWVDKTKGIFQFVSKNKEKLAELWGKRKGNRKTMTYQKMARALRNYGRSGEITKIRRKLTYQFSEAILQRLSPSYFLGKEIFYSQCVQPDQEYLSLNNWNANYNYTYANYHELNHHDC
Summary of the method: as §1

[14] = biological target: ELF4 (Homo sapiens, UniProt Q99607 1-663); conditions: protein: recombinant; tags: N-terminal GST; dsDNA, one strand shown
Summary of the method: as §1

[15] = biological target: T9, ELK4 (Homo sapiens, UniProt P28324-2 1-405); conditions: protein: recombinant; tags: N-terminal GST; dsDNA, one strand shown
T9 sequence: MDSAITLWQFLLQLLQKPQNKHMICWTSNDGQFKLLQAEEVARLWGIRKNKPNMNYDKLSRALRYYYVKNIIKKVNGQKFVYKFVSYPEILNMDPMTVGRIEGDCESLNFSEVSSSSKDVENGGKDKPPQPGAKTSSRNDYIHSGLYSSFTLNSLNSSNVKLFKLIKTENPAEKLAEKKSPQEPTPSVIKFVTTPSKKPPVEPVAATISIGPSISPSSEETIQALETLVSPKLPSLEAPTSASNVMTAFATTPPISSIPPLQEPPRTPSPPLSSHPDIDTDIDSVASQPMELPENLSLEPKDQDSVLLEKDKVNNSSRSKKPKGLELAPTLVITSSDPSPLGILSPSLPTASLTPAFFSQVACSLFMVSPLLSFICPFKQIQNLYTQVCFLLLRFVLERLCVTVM
Summary of the method: as §1

[16] = biological target: T10, ETV2 (Homo sapiens, UniProt O00321 1-342); conditions: protein: recombinant; tags: N-terminal GST; dsDNA, one strand shown
T10 sequence: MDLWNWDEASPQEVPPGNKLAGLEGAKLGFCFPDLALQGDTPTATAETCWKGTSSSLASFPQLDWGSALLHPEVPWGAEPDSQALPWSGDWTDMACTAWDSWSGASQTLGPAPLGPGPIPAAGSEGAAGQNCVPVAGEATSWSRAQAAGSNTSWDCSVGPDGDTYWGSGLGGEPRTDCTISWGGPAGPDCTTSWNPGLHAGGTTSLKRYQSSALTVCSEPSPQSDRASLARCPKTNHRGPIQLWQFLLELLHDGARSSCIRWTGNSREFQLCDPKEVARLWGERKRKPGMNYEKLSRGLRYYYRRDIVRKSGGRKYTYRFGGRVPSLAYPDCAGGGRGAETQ
Summary of the method: as §1

[17] = biological target: T11, ELF3 (Homo sapiens, UniProt P78545 1-371); conditions: protein: recombinant; tags: N-terminal GST; dsDNA, one strand shown
T11 sequence: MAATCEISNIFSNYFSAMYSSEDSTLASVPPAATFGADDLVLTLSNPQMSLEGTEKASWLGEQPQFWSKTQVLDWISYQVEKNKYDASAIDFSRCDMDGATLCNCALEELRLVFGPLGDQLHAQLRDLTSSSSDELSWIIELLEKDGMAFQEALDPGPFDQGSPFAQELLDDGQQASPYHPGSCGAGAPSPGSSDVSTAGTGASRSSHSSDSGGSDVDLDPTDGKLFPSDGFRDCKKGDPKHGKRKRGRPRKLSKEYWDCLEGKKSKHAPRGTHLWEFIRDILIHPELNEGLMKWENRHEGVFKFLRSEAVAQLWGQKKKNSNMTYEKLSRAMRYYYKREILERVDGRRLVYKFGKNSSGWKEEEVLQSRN
Summary of the method: as §1

[18] = biological target: CRX (Homo sapiens, UniProt O43186 1-299); conditions: protein: recombinant; tags: N-terminal GST; dsDNA, one strand shown
Summary of the method: as §1

[19] = biological target: ETV1 (Homo sapiens, UniProt P50549 1-477); conditions: protein: recombinant; tags: N-terminal GST; dsDNA, one strand shown
Summary of the method: as §1

Chain of ETV5 (P41161 whole entry): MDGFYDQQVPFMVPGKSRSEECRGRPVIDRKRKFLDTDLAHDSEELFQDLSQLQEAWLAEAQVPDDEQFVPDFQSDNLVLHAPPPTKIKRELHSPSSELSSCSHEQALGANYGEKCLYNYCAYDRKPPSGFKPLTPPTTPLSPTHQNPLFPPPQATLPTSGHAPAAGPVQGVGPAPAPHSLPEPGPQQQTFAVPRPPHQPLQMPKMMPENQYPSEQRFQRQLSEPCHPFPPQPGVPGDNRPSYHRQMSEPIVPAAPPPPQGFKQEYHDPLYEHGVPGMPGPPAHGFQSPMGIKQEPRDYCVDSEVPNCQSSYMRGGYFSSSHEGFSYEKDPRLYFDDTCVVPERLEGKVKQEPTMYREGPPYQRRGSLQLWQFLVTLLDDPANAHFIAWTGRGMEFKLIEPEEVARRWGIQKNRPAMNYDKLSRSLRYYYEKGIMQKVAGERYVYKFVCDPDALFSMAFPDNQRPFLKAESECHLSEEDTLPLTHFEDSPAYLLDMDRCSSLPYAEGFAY
Chain of HSF1 (Q00613 whole entry): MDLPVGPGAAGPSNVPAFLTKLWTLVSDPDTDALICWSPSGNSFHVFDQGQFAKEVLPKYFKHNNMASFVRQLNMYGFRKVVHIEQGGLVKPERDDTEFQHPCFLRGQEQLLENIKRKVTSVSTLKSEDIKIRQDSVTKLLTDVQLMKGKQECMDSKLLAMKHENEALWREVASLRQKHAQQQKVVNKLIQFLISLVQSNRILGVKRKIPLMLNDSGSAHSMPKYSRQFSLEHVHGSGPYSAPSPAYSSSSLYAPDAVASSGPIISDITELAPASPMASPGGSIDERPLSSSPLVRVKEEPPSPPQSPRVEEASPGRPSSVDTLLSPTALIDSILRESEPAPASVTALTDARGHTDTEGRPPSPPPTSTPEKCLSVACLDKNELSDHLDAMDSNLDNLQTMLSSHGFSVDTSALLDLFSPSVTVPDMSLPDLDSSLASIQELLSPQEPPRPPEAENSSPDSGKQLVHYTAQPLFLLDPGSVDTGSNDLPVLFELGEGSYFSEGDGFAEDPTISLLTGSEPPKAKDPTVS
Chain of ETV1 (P50549 whole entry): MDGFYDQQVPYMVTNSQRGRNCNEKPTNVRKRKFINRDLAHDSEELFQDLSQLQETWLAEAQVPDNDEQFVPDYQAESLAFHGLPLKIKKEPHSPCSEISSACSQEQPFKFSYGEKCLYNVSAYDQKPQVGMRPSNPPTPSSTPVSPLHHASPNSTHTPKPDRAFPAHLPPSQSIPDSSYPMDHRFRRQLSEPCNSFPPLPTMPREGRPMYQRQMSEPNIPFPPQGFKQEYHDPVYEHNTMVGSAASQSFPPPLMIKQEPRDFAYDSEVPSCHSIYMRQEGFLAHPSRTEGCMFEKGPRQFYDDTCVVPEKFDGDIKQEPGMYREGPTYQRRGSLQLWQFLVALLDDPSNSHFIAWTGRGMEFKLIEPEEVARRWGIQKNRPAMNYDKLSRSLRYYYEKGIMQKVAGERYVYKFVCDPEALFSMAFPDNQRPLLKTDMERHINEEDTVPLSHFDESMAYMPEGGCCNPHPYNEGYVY
Chain of SPIB (Q01892 whole entry): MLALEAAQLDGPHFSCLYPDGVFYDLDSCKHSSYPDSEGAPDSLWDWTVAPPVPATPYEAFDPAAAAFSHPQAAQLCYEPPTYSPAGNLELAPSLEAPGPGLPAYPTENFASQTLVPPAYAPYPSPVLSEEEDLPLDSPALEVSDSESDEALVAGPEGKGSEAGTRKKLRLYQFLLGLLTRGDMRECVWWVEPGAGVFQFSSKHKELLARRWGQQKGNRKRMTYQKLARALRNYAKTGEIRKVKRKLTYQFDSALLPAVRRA
Chain of ELF1 (P32519 whole entry): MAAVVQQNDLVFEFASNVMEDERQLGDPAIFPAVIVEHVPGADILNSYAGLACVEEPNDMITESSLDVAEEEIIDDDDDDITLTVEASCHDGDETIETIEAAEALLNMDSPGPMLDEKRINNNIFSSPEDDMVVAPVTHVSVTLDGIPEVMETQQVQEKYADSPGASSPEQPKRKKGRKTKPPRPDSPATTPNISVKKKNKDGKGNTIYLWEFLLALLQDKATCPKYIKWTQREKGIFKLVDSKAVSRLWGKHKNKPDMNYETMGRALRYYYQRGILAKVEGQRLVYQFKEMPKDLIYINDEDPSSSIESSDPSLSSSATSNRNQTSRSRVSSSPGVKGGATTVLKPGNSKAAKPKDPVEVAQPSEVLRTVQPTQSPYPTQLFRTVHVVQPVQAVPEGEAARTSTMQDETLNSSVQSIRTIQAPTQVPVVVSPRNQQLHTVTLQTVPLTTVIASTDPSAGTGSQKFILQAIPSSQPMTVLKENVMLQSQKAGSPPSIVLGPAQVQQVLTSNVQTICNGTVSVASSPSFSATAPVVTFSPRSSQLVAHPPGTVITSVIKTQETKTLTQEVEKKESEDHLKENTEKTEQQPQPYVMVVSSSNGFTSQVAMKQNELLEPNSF
Chain of CRX (O43186 whole entry): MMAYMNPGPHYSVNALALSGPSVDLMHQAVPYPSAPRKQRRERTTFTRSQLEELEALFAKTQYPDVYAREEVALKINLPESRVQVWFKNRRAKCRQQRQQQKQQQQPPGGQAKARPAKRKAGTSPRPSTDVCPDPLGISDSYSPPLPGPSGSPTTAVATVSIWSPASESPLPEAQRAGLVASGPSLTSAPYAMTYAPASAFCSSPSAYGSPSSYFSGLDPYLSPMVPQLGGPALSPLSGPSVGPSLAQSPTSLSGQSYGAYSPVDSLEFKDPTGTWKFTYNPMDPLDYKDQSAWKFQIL
Chain of ELF4 (Q99607 whole entry): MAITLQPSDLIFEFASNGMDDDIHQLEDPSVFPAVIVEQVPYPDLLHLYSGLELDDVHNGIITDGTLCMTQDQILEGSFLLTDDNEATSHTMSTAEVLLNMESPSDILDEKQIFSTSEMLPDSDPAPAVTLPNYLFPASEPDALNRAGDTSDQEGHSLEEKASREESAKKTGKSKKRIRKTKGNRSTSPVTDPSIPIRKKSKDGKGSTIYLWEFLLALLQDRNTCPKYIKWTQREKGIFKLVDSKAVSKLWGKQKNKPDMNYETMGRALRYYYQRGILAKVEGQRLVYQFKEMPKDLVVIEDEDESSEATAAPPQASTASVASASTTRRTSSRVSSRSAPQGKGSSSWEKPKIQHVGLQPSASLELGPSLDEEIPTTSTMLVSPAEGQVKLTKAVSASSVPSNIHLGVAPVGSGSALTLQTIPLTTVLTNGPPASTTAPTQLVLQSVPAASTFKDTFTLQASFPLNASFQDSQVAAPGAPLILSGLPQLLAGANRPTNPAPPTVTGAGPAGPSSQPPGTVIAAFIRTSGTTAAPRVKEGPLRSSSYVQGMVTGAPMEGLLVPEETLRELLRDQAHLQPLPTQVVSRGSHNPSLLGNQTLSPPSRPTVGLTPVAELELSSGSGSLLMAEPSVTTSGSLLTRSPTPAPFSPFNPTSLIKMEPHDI

For CCCGAC, the binding signal [1] was 1.31 fold enrichment (6-mer frequency, TF over GST control), the binding signal [2] was 1.28 fold enrichment (6-mer frequency, TF over GST control) and the binding signal [3] was 1.39 fold enrichment (6-mer frequency, TF over GST control). For the same sequence, the binding signal [4] was 1.43 fold enrichment (6-mer frequency, TF over GST control), the binding signal [5] was 1.42 fold enrichment (6-mer frequency, TF over GST control) and the binding signal [6] was 1.31 fold enrichment (6-mer frequency, TF over GST control). For the same sequence, the binding signal [7] was 1.29 fold enrichment (6-mer frequency, TF over GST control), the binding signal [8] was 1.44 fold enrichment (6-mer frequency, TF over GST control) and the binding signal [9] was 1.43 fold enrichment (6-mer frequency, TF over GST control). For the same sequence, the binding signal [10] was 1.38 fold enrichment (6-mer frequency, TF over GST control), the binding signal [11] was 1.31 fold enrichment (6-mer frequency, TF over GST control) and the binding signal [12] was 1.19 fold enrichment (6-mer frequency, TF over GST control). The binding signal [13] was 1.53 fold enrichment (6-mer frequency, TF over GST control), the binding signal [14] was 1.29 fold enrichment (6-mer frequency, TF over GST control) and the binding signal [15] was 1.43 fold enrichment (6-mer frequency, TF over GST control). For the same sequence, the binding signal [16] was 1.46 fold enrichment (6-mer frequency, TF over GST control), the binding signal [17] was 1.53 fold enrichment (6-mer frequency, TF over GST control) and the binding signal [18] was 1.06 fold enrichment (6-mer frequency, TF over GST control). For the same sequence, the binding signal [19] was 1.36 fold enrichment (6-mer frequency, TF over GST control).

Source: PMC7862700, “An all-to-all approach to the identification of sequence-specific readers for epigenetic DNA modifications on cytosine”
